Source: the supplement of paper PMC13380429

System: Vero E6 infected with SARS-CoV-2
Test: inhibition of SARS-CoV-2 cytopathic effect; higher = more antiviral protection, active = above 15
Details: 48 h

Measured: inhibition of SARS-CoV-2 cytopathic effect

Cc1c(C)c2c(c(C)c1OC(=O)CCC(=O)O)CC[C@@](C)(CCC[C@H](C)CCC[C@H](C)CCCC(C)C)O2 [D-alpha-tocopheryl-succinate]
inactive: 1 nM -5.51% | 8.33 nM -5.87% | 100 nM -7.06% | 833.33 nM -5.36% | 10000 nM -2.64%

C=CC(=O)Nc1cc(Nc2nccc(-c3cn(C)c4ccccc34)n2)c(OC)cc1N(C)CCN(C)C [osimertinib]
inactive: 1 nM 1.08% | 8.33 nM 0.08% | 100 nM -5.65% | 833.33 nM -10.8% | 10000 nM -16.5%

Cc1c(N)cccc1Cn1ccc(OCCc2cccs2)cc1=O
inactive: 1 nM -0.22% | 8.33 nM 0.73% | 100 nM 1.31% | 833.33 nM 0.66% | 10000 nM -2.07%

C1Cc2[nH]nc(-c3nn[nH]n3)c2C1
inactive: 1 nM -1.32% | 8.33 nM -1.1% | 100 nM -1.82% | 833.33 nM -3.19% | 10000 nM 2.43%

CO[C@H]1/C=C/O[C@@]2(C)Oc3c(C)c(O)c4c(O)c(c5c(nc6cc(C)ccn65)c4c3C2=O)NC(=O)/C(C)=C\C=C\[C@H](C)[C@H](O)[C@@H](C)[C@@H](O)[C@@H](C)[C@H](OC(C)=O)[C@@H]1C [rifaximin]
inactive: 1 nM 0.71% | 8.33 nM -2.16% | 100 nM -0.03% | 833.33 nM -3.72% | 10000 nM -3.3%

Cc1c(CN2CCN(C(=O)[C@H](C)O)CC2)sc2c(N3CCOCC3)nc(-c3cnc(N)nc3)nc12
inactive: 1 nM -0.71% | 8.33 nM 0.05% | 100 nM 0.57% | 833.33 nM -5.06% | 10000 nM -12.7%

N=C(N)NCCC[C@H](NC(=O)c1sccc1NS(=O)(=O)c1cccc2nsnc12)C(=O)O
inactive: 1 nM -1.17% | 8.33 nM 0.96% | 100 nM 1.72% | 833.33 nM 0.4% | 10000 nM 1.98%

CC(C)[C@@H]1CC[C@@H](C)C[C@H]1O [levomenthol]
inactive: 1 nM 0.46% | 8.33 nM -1.68% | 100 nM 1.02% | 833.33 nM 0.09% | 10000 nM -0.2%

Cc1nc2c([nH]1)-c1ccccc1N(C(=O)c1ccc(NC(=O)c3ccccc3-c3ccccc3)cc1)CC2 [conivaptan]
inactive: 1 nM 3.24% | 8.33 nM -1.76% | 100 nM 0.14% | 833.33 nM -0.62% | 10000 nM -6.5%

COc1ncc(-c2ccc3nccc(-c4ccnnc4)c3c2)cc1NS(=O)(=O)c1ccc(F)cc1F
inactive: 1 nM -1.37% | 8.33 nM -0.94% | 100 nM -8.41% | 833.33 nM -8.47% | 10000 nM 3.03%

CC(C)[C@@H]1C(=O)N(S(C)(=O)=O)[C@@H]2CCN(C(=O)/C=C/CN3CCCCC3)[C@H]21
inactive: 1 nM -0.03% | 8.33 nM -1.45% | 100 nM 1.05% | 833.33 nM -0.28% | 10000 nM 0.66%

CCN(CCO)CCCOc1ccc2c(Nc3cc(CC(=O)Nc4cccc(F)c4)[nH]n3)ncnc2c1 [barasertib-HQPA]
inactive: 1 nM -1.93% | 8.33 nM -0.82% | 100 nM -3.04% | 833.33 nM -4.18% | 10000 nM -5.49%

CCn1cc(C(=O)O)c(=O)c2cc(F)c(N3CCNC(C)C3)c(F)c21 (stereo not given) [lomefloxacin]
inactive: 1 nM 0.57% | 8.33 nM -0.12% | 100 nM -1.13% | 833.33 nM 0.73% | 10000 nM -1.41%

CCCc1nc(C(C)(C)O)c(C(=O)OCc2oc(=O)oc2C)n1Cc1ccc(-c2ccccc2-c2nnn[nH]2)cc1 [olmesartan-medoxomil]
inactive: 1 nM -1.27% | 8.33 nM 0.1% | 100 nM -1.32% | 833.33 nM 1.87% | 10000 nM 0.55%

COc1ccc(CCNCc2ccc(OCc3ccc(Cl)nc3)c(OC)c2)cc1OC
inactive: 1 nM -1.43% | 8.33 nM 0.63% | 100 nM -0.05% | 833.33 nM -1.6% | 10000 nM -2.68%

NS(=O)(=O)NCCNc1nonc1/C(=N/O)Nc1ccc(F)c(Br)c1
inactive: 1 nM -1.72% | 8.33 nM -0.99% | 100 nM -3.11% | 833.33 nM 3.1% | 10000 nM -1.01%

C[n+]1ccccc1C=NO [pralidoxime]
inactive: 1 nM 1.86% | 8.33 nM 0.25% | 100 nM 0.14% | 833.33 nM 0.94% | 10000 nM 1.11%

Nc1nc(NCCc2ccc(O)cc2)nc2nc(-c3ccco3)nn12
inactive: 1 nM 0.11% | 8.33 nM -0.03% | 100 nM -0.54% | 833.33 nM -1.25% | 10000 nM -5.15%
